# Test system: MILI (PIWIL2) piRISC loaded with L1MC piRNA (26 nt)
# Test: pre-steady-state target cleavage rate (min^-1); guide: L1MC piRNA 5'p-UAACUAAAUACUAUGCAAGCUGUAGG; MIWI and MILI are mouse PIWI proteins and EfPiwi is from a freshwater sponge; tags in brackets are library labels; higher = faster piRNA-guided slicing of the target
# Details: auxiliary factor: none (no GTSF1)
# Outline: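 With or without 500 nM GTSF1 partner protein, 1 nM active affinity-purified piRISC carrying one synthetic guide was mixed with 0.1 nM transcribed, DNA-blocked target RNA library in HEPES–potassium acetate buffer at 33 °C for 0–8 or 0–960 min. Uncleaved targets were sequenced and normalised to depth and to weakly complementary targets, three trials were pooled, and k3 was capped at 0.0001 min^-1. The pre-steady-state cleavage rate came from a burst-and-steady-state fit.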
row,Sequence,pre-steady-state target cleavage rate
1,UCCUGGAUGUCCAACCAUAGUAUUUAGUAA,< 0.0001
2,UCCUGGAUGUCGAACGUAUGAUUUUAGUUA,< 0.0001
3,UCCUGGAUGUCGAUGCAUACUAUUUAGUAA,< 0.0001
4,UCCUGGAUGUCGAACGUAAGUAAUAAGUUA,< 0.0001
5,UCCUGGAUGUCGAACGAUAGUAUAAUGUUA,< 0.0001

# Reference: the supplement of paper PMC10338343
